# Compound activity from PubChem.
# TRHR enhancer: allosterically enhances the human TRH receptor. TRHR cells, fluo-8 calcium fluorescence, EC20 TRH enhancement. enhancement, % at 2 µM. 360,000 tested, 0.66% active; in the data active means enhancement above about 30%; further: 0% is about no effect
#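 Enhancer read-out: after compound pinning and an initial kinetic agonist-mode read, an EC20 of TRH (10 nM final) was injected and fluo-8 calcium signal (Ex 480/Em 530) followed at 1 s/cycle for 100 cycles in TRHR-expressing cells.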
# D1 potentiator: potentiators of human D1 dopamine receptor. P21728. HEK293 TREx D1 cells, calcium flux, dopamine EC20 potentiation. potentiation, % at 10 µM. 360,000 tested, 0.036% active; in the data active means potentiation above about 30%; further: 0% is about no effect
# Target sequence (P21728 whole entry, looked up): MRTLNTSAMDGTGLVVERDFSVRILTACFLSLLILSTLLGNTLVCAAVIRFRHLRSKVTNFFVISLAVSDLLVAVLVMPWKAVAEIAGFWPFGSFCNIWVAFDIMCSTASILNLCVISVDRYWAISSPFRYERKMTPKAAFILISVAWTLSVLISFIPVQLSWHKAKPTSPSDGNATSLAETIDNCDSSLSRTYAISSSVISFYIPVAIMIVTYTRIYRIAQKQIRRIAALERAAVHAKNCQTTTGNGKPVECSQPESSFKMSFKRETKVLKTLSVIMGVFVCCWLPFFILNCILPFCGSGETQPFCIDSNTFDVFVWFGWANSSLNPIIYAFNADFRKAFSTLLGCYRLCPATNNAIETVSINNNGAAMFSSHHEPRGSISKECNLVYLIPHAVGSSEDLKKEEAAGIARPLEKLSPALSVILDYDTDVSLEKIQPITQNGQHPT
# D1 antag: human D1 dopamine receptor antagonism; HEK293 TREx D1 cells, calcium flux, dopamine EC80; stronger effect = lower value; activity change, negative = inhibition, % at 10 µM; 360,000 tested, 3.2% active; AID 504652; in the data active means activity change below about -30%; further: on the % scale 0 is the no-effect control and ±100 the full control effect
#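 Kinetic fluorescence of a calcium dye serves as the read-out. D1-expressing Hek293 Trex cells, induced overnight at 30 C, are exposed to compound for 180 s before an EC80 dopamine addition, then read 180 s further.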
# D1 agonist: human D1 receptor agonism; 360,000 tested, 1% active; HEK293 T-REx D1 cells, calcium flux, agonist mode; activation, % at 2 µM; further: 0% is about no effect
#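 Agonism was scored from calcium flux recorded over 180 s (1 read/s) after pintool compound addition, following a 10-cycle baseline. Cells were inducible force-coupled HEK293 TREx D1, plated overnight at 30 C and loaded with no-wash calcium dye.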
# TRHR agonist: activates the human TRH receptor; 360,000 tested, 0.18% active; TRHR cells, calcium flux fluo-8, FDSS agonist mode; AID 493084; P34981; activation, % at 2 µM; further: 0% is about no effect
#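 Agonist-mode FDSS calcium read (Ex 480/Em 530, 1 s cycles) in 1536-well TRHR cells with fluo-8 dye, after 10-cycle baseline and 23 nL compound addition; TRH at EC20 (10 nM final) added afterwards for the enhancer phase.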
# Numbers without * were called inactive; . = not tested or not shown; ! = a repeat was not active. Rows were chosen to be rich in hits. Some 4.7% of all compounds tested hit in one or more screens of this group. Unless noted, no stated cut-off is given here; in the data, active means activation above about 30%; inactive means the rest.
SMILES,TRHR enhancer,D1 potentiator,D1 antag,D1 agonist,TRHR agonist
COC(=O)C1=C(c2ccc(OC)c(OC)c2)C[C@@H]2CC[C@H]1N2C(=O)NC(C)C,4.6,5.9,-42.2*,-1.7,-0.2
O=C(COc1ccccc1)c1cn(Cc2ccccc2)c2ccccc12,7.0,-8.8,-21.1,30.2*,3.5
Cc1cccc(N2C(=O)NC(=O)/C(=C/c3ccc(-c4ccc(C(=O)O)c(Cl)c4)o3)C2=O)c1,2.7,-5.0,-1.4,1.0,2.8
CC(C)c1ccc(OCC(=O)N2CCN(CCc3ccncc3)CC2)cc1,-7.6,-0.4,-7.5,2.4,0.4
CC(C(=O)c1ccccc1)N1C(=O)c2ccccc2C1=O (configuration not stated),0.3,-0.9,2.1,0.2,-0.5
CC(C)(C)P(=O)(NCc1ccccc1)c1ccccc1 (configuration not stated),4.6,-0.6,9.7,6.0,2.5
Cc1cccc(Cn2cccc(C(=O)Nc3cc(C)on3)c2=O)c1,-4.5,4.7,.,3.8,0.2
Cc1ncc(CN2CCCC(C(=O)c3cccc(Cl)c3)C2)s1 (configuration not stated),-2.7,2.1,17.1,1.0,-0.3
COc1ccc(OCC(=O)N2CCN(Cc3ccc(SC)cc3)CC2)cc1,7.5,23.7,-38.2*!,2.0,0.2
CCOc1ccccc1-n1c(O)c(C=Nc2ccc(N(CC)CC)cc2)c(=O)[nH]c1=O,-2.4,-0.6,10.3,36.9*,22.0
O=C(Nc1ccc(C(F)(F)F)cc1)OC1CN2CCC1CC2 (configuration not stated),2.6,-2.9,-5.4,30.3*,4.0
O=C(Nc1ccc(Cl)cc1)OC1CN2CCC1CC2 (configuration not stated),-5.0,-7.8,-14.7,30.1*,1.7
O=S(=O)(NC1CCCCC1)OCC(Cl)(Cl)Cl,-6.0,-2.5,-34.3*,1.5,-0.4
COc1ccc2c(c1OC)CN1CCc3cc4c(cc3C1C2)OCO4 (configuration not stated),-3.8,-9.3,-80.1*,1.3,0.5
CC(Cc1ccccc1Sc1ccccc1O)N(C)C (configuration not stated),15.8,-0.2,-38.5*,40.3*,2.1
Cc1cccc(-n2c(/C=C\c3cccc(Br)c3)nc3ccccc3c2=O)c1,-0.3,-1.4,0.6,-4.3,-0.4
Cc1sc2ccccc2c1CC1=NCCN1,2.0,-9.3,-47.4*,4.5,1.3
Oc1cc2c(cc1O)[C@H]1c3ccccc3CN[C@@H]1CC2,1.0,-2.6,-87.0*,66.5*,-0.4
CCOC(=O)c1[nH]ncc1CN1CCCC(C(=O)c2cccc(Cl)c2)C1 (configuration not stated),3.7,-12.4,-12.9,43.5*,1.1
CCN1/C(=C\C=C\C2=[N+](CC)c3ccccc3C2(C)C)C(C)(C)c2ccccc21,5.3,-4.3,-21.7,204.1*,124.0*
COc1ccccc1CCNC1CCCCCC1,6.2,-8.1,30.3,8.2,-0.1
COc1ccc(-c2nc3ccccc3c(=O)n2-c2ccc(OC)cc2)cc1,0.6,-1.2,3.5,-0.8,-1.1
O=C(COc1ccc(Cl)cc1Cl)N1CCN(C/C=C/c2ccccc2)CC1,-6.4,0.8,17.3,6.2,4.0
Cc1[nH]c2ccc(OCc3ccccc3)cc2c1CCN,1.4,-3.4,8.1,11.7,0.2
CCOc1ccccc1CN(CCc1ccc2c(c1)OCO2)Cc1ccc(CC)cc1,-8.9,-3.3,2.1,0.8,1.0
SMILES,TRHR enhancer,D1 potentiator,D1 antag,D1 agonist,TRHR agonist
O=C(N/N=C/c1c(O)n(CCc2ccc(F)cc2)c(=O)[nH]c1=O)c1ccncc1,4.5,3.6,23.5,1.4,-0.5
COC(=O)C1=C(c2cccc(C#N)c2)C[C@@H]2CC[C@H]1N2C(=O)NC1Cc2ccccc2C1,-5.1,-4.8,-41.0*,1.3,0.5
CCOC(=O)C1CCCN(c2ccc([N+](=O)[O-])c3nonc23)C1 (configuration not stated),33.0*,15.1,-28.6,752.3*,247.8*
Cc1cccc(NC(=O)Cn2cc(C(=O)c3ccccc3)c3ccccc32)c1C,-5.9,-3.2,-17.7,3.8,1.1
CCOc1ccc(CN2C(=O)c3ccccc3Sc3ccc(C(=O)N4CCC5(CC4)OCCO5)cc32)cc1,17.2,6.2,5.6,2.5,0.4
COc1ccccc1CCNC1CCC(C(C)(C)C)CC1 (configuration not stated),0.1,-7.6,-20.4,88.9*,-0.6
Cc1ccc(-n2c(O)c(/C=C/C=Nc3ccccc3)c(=O)[nH]c2=O)cc1,-4.5,8.0,21.6,49.6*,23.7
COc1cc(C(c2c(O)c3ccccc3oc2=O)c2c(C)n(C)n(-c3ccccc3)c2=O)ccc1OCC(=O)O (configuration not stated),-0.4,-0.3,-17.1,0.2,0.2
COc1ccc2c(c1OC)CN1CCc3cc4c(cc3[C@H]1C2)OCO4,10.9,-13.3,-80.4*,1.2,0.0
CN(CCc1ccccc1)Cc1c[nH]c2ccccc12,10.2,-13.1,-66.5*,11.8,2.6
CCN(CCO)c1ccc(N=Cc2c(O)n(C)c(=S)[nH]c2=O)cc1,8.0,-0.2,-23.9,75.4*,-1.2
Cc1cc(C)n(-c2ccc(NN=C(C#N)C#N)cc2)n1,-5.3,-1.8,-30.6*,41.2*,2.0
NCC(O)c1cc(O)c(O)cc1F (configuration not stated),-4.1,-6.4,-85.1*,37.2*,0.7
CCN(CC)C(=O)c1ccc(NC(=O)CCn2nc(-c3ccc(Cl)cc3)c3ccccc3c2=O)cc1,-2.9,-5.8,-3.8,0.5,-0.7
Clc1ccccc1CN1CCN(c2cccc3[nH]ccc23)CC1,1.0,-2.5,-48.5*,0.1,0.2
COCCNCCOc1ccc(C(C)(C)c2ccccc2)cc1,0.3,2.5,8.6,37.6*,1.8
N#Cc1cc2c(nc1SCC(=O)Nc1cccc(C(F)(F)F)c1)C1CCN2CC1,-5.8,-1.9,-24.3,3.4,-0.7
COc1ccc(CCNCc2ccncc2)cc1OC,5.2,-2.4,-21.9,1.6,-0.2
CCCCn1c(N)c(C(=O)OCC2CCCO2)c2nc3ccccc3nc21 (configuration not stated),-5.7,8.8,11.7,1.6,-1.4
CN1CCN(c2nc(Cl)ncc2F)CC1,-2.3,-10.8,-32.2*,4.3,1.0
O=c1c2ccccc2nc(/C=C/c2cccc3ccccc23)n1-c1ccc(Cl)cc1,-3.2,-3.4,1.2,0.9,0.1
COc1ccc(-n2c(/C=C/c3cccc(F)c3)nc3ccccc3c2=O)cc1Cl,-6.9,-2.6,2.9,-1.9,-0.3
O=c1[nH]c(=S)n(-c2ccccc2)c(O)c1C=NCc1ccccn1,-4.1,-1.1,-43.6*,2.8,-1.6
CCOP(=O)(OCC)C(NS(=O)(=O)c1ccccc1)C(Cl)(Cl)Cl (configuration not stated),4.3,-0.6,-32.8*,0.8,-0.6
COC(=O)C1=C(c2cccc(C#N)c2)C[C@@H]2CC[C@H]1N2C(=O)N1CCCCC1,-0.2,-2.0,-37.2*,1.1,-0.3
